Our source for the inhibition values is PubChem BioAssay AID651710 (Broad Institute, 2012).

Where “and” joins values, the source holds several entries; their conditions need not be identical. Equal entries are not always repeated. In all, about 360,000 compounds went through this assay and about 1,600 (0.44%) were called active.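 Rule for the calls: active = every replicate showing at least 50% inhibition; inconclusive = mean inhibition at least 50% but not in every replicate; inactive = the rest.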 For the sample, actives were picked, then their nearest neighbours and some compounds at random. A structure can be active in one record and inactive in another.

The target in the experiment is DNA repair protein RAD52 homolog (Homo sapiens) (UniProt P43351). The experiment is described as follows: RAD52 DNA annealing inhibitors, primary screen, biochemical, FRET, single point, set 2 (AID 651710). Particulars: recombinant RAD52 DNA annealing, FRET fluorescence; at 18.7 µM; stronger effect = higher value.
Chain of DNA repair protein RAD52 homolog (Homo sapiens) (P43351 whole entry, looked up): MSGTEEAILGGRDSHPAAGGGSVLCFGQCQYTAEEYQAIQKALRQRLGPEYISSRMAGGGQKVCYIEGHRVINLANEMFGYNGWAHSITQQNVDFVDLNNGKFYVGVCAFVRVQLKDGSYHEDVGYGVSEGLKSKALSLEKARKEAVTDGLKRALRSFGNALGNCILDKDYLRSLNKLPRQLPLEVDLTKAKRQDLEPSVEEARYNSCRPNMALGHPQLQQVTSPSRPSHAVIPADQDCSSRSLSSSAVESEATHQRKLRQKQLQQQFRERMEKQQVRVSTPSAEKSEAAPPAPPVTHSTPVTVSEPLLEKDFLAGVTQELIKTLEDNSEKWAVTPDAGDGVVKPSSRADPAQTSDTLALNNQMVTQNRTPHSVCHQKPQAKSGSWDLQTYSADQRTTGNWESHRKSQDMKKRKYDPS
As for `CCCC#Cc1ccc([C@H]2[C@@H](CO)N3CCCCN(C(=O)c4ccc5c(c4)OCO5)C[C@@H]23)cc1`, the inhibition was -42.9% (inactive). `Cc1onc(-c2ccccc2)c1C(=O)N=C(N)c1ccc(Cl)cc1`: the inhibition was -19.5% (inactive). Turning to `CCN(CC(=O)Nc1ccc(NC(C)=O)cc1)C(=O)C1CC(=O)N(c2ccc3c(c2)OCCO3)C1` (stereo not drawn), the inhibition is 74.7% (active). In the case of `COc1cccc2sc(N(CCCN(C)C)C(=O)C(c3ccccc3)c3ccccc3)nc12`, the inhibition is 56.2% (active). For `CNC(=O)c1cccc2nc3ccccc3nc12`, the inhibition is 2.55% (inactive). With `O=C(Nc1ccccc1)N[C@H]1CC[C@H](CCNC(=O)c2ccccc2F)O[C@H]1CO` the figure was -10.3% (inactive); with `COCC#Cc1cnc2c(c1)C(=O)N([C@H](C)CO)C[C@H](C)[C@@H](CN(C)C(=O)Nc1cc(F)ccc1F)O2`, -15.1% (inactive). Regarding `CN1C(=O)CN2CCc3ccccc3C2c2cc(Cl)ccc21` (stereo not drawn), the inhibition is -6.27% (inactive). With `N#Cc1ccc(-c2ccc([C@@H]3[C@@H](CO)N4C(=O)CNC[C@H]34)cc2)cc1`, the inhibition is 14.7% (inactive). With `Cc1ccc(S(=O)(=O)N2C[C@H](O)COC[C@@H]3O[C@@H](CC(=O)NCC4CCCCC4)CC[C@H]32)cc1` the figure was 37.6% (inactive). `NCCCCCC(=O)N/N=C/c1ccc2nccnc2c1`: the inhibition is 87.9% (active). With `CC(C)[C@@H](C)/C=C/[C@@H](C)[C@H]1CC[C@@H]2[C@]1(C)CCC1[C@]23C=C[C@]2(C[C@@H](O)CC[C@]12C)N(c1ccc([N+](=O)[O-])cn1)O3` (stereo partly drawn), the inhibition is 73.5% (active). As to `CCCN(C)C[C@@H]1OCCCC[C@@H](C)Oc2ccc(NC(=O)Nc3ccc(C(F)(F)F)cc3)cc2C(=O)N([C@H](C)CO)C[C@H]1C`, the inhibition is 61.7% (active). With `CCOC(=O)c1ccc(NC(=O)C2CC(=O)N(c3ccc4c(c3)OCCO4)C2)cc1` (stereo not drawn) the figure was -4.32% (inactive); with `C[C@H](NC(=O)C[C@@H]1C=C[C@H](NC(=O)CN2CCOCC2)[C@H](CO)O1)c1ccccc1`, 3.29% (inactive); with `C[C@H]1CN([C@@H](C)CO)C(=O)c2cccc(NS(=O)(=O)c3cn(C)cn3)c2O[C@H]1CN(C)C(=O)Nc1ccc2c(c1)OCO2`, -13.3% (inactive). `COc1cccc(NC(=O)N[C@H]2C=C[C@H](CC(=O)NCc3ccccn3)O[C@@H]2CO)c1`: the inhibition was -25.9% (inactive). With `CN(Cc1ccccc1F)c1cc2c(c3c1ccn3C)C1CCC2O1` (stereo not drawn) the figure was 61% (active); with `O=C(NCCCN1CCOCC1)c1cn(-c2ccccc2)nc1-c1ccc(F)cc1`, -2.27% (inactive); with `COc1ccc(NC(=S)SC)cc1OC`, -5.52% (inactive).

`O=C(NC1CCC1)[C@H]1[C@H](CO)[C@H]2Cn3c(ccc(C4=CCCCC4)c3=O)[C@@H]1N2CC1CC1`: the inhibition was 1.51% (inactive). On to `CC(=O)NCCn1c(SCC(=O)Nc2ccc(C)cc2)nc2ccccc2c1=O`, for which the inhibition is -11.4% (inactive). On to `Cc1ccc(-c2ccc3c(c2)O[C@H](CN(C)C)[C@@H](C)CN([C@@H](C)CO)S3(=O)=O)cc1`, for which the inhibition was 19.5% (inactive). On to `COc1ccc(NC(=O)Nc2ccc3c(c2)OC[C@@H](C)NC[C@@H](C)[C@H](OC)CN(C)C3=O)cc1`, for which the inhibition was -1.22% (inactive). Turning to `CCN(CC)CCNC(=O)c1ccc(NC(=O)c2cc(-c3ccncc3)nc3ccccc23)cc1`, the inhibition is 54.5% (active). Consider `N#Cc1cccc(-c2ccc(C3[C@@H]4CN(C(=O)C5CCC5)C[C@H]3N4)cc2)c1` (stereo partly drawn), for which the inhibition is -9.39% (inactive) and 14.7% (inactive). With `COCCOC(=O)N1C(=O)[C@@]2(c3cc(C#CCNC(N)=O)ccc31)[C@H](C(=O)N1CCN(c3ncccn3)CC1)[C@H]1C(=O)O[C@H](c3ccccc3)[C@H](c3ccccc3)N1[C@@H]2c1ccccc1OCCO` the figure was 31.5% (inactive).

For the compound `CN(C)CC(=O)Nc1ccc2c(c1)[C@H]1C[C@H](CC(=O)NCc3ccccc3)O[C@@H](CO)[C@H]1O2`, the inhibition was -10.3% (inactive).

`O=C(C[C@H]1CC[C@@H](NC(=O)c2ccc(F)cc2)[C@@H](CO)O1)NCc1ccncn1`: the inhibition was -0.457% (inactive). With `O=C(NCCN1CCN(Cc2ccccc2)CC1)c1cc2c(=O)[nH]c3ccccc3c2s1`, the inhibition was -32.4% (inactive). As for `O=C(c1ccccc1)N1CCN(c2cc(-c3ccccc3)nc3cc(-c4cccc(Cl)c4)nn23)CC1`, the figure is -9.17% (inactive). Turning to `C[C@@H]1CN([C@@H](C)CO)C(=O)c2cc(-c3cccnc3)cnc2O[C@H]1CN(C)Cc1ccc(-c2ccccc2)cc1`, the inhibition is 20.1% (inactive). As for `Cc1c(C)n(Cc2ccc(Cl)cc2)c2ccc(C(=O)NCCCN3CCOCC3)cc12`, the inhibition is -12.7% (inactive).

With `CC=Cc1ccc2n(c1=O)C[C@@H]1[C@@H](CO)[C@H](C(=O)NCCC)[C@H]2N1C(=O)C1CC1` (mixture of isomers), the inhibition was 6.42% (inactive). With `COc1ccccc1C#Cc1ccc([C@@H]2[C@H](CO)N3CCCCN(C(=O)C4CC4)C[C@@H]23)cc1`, the inhibition is 38.4% (inactive). As for `CCS(=O)(=O)N1CCC(N2CCN(c3ccccc3)CC2)CC1`, the inhibition is -13% (inactive). With `Cc1cccc(-c2nc3ccc(C(=O)NCCN4CCN(C)CC4)cc3nc2-c2cccc(C)c2)c1` the figure was 68% (active); with `O=C(Nc1ccccc1)[C@@H]1[C@@H](CO)[C@@H]2Cn3c(cccc3=O)[C@@H]2N1C(=O)C1CC1`, 2.14% (inactive).

Take `CCCNC(=O)N1[C@@H]2CNC[C@H]1C2c1ccc(-c2ccccc2)cc1` (stereo partly drawn): the inhibition is -12.3% (inactive) and 2.3% (inactive). With `CO[C@H](CN(C)S(=O)(=O)c1ccc(C)cc1)[C@@H](C)CN(Cc1ccccc1Cl)[C@@H](C)CO`, the inhibition is -2.08% (inactive). On to `CC(C)NC(=O)N(C)C[C@H]1OCCCC[C@H](C)Oc2ccc(NC(=O)CCC(F)(F)F)cc2C(=O)N([C@@H](C)CO)C[C@@H]1C`, for which the inhibition is -0.514% (inactive). For `C[C@H](CO)N1C[C@H](C)[C@@H](CN(C)Cc2ccc(-c3ccccc3)cc2)Oc2ccc(NC(=O)CCC(F)(F)F)cc2CC1=O`, the inhibition is 23.2% (inactive). Turning to `COCC(=O)N(C)C[C@H]1Oc2cc(C#C[C@@H](C)O)ccc2S(=O)(=O)N([C@@H](C)CO)C[C@@H]1C`, the inhibition was -1.74% (inactive). `Cc1c(CCOC(=O)CC23CC4CC(CC(C)(C4)C2)C3)sc[n+]1Cc1ccc([N+](=O)[O-])cc1`: the inhibition is 57.8% (active). Turning to `CO[C@@H]1CN(C)C(=O)c2ccc(NC(=O)Nc3ccccc3)cc2OC[C@@H](C)N(C(=O)CN(C)C)C[C@H]1C`, the inhibition was 5.57% (inactive). Take `C[C@H](CO)N1C[C@H](C)[C@H](CN(C)C(=O)Nc2ccc3c(c2)OCO3)Oc2ccc(NC(=O)Nc3ccccc3)cc2CC1=O`: the inhibition is -4.77% (inactive). With `C[C@H](CO)N1C[C@H](C)[C@H](CN(C)C)Oc2ccc(NC(=O)Nc3ccc(F)cc3)cc2CC1=O` the figure was -3.53% (inactive); with `C[C@H]1CN([C@@H](C)CO)C(=O)c2cc(NC(=O)CCC(F)(F)F)ccc2O[C@H]1CN(C)Cc1ccc(C(=O)O)cc1`, -6.5% (inactive); with `COc1ccc2c3c(n(C)c2c1)[C@@H](CO)NCC31CCN(CC2CCCC2)CC1`, 37.5% (inactive). With `COc1ccc(NC(=O)N(C)C[C@@H]2Oc3ccc(NC(=O)CCC(F)(F)F)cc3C(=O)N([C@@H](C)CO)C[C@H]2C)cc1`, the inhibition was -4.28% (inactive). In the case of `COc1ccc(CN(C)C[C@@H]2OCCCC[C@@H](C)Oc3ccc(NS(=O)(=O)c4ccc(C)cc4)cc3C(=O)N([C@@H](C)CO)C[C@H]2C)cc1`, the inhibition was 21% (inactive).

As for `CCN(CC(=O)Nc1ccc(NC(C)=O)cc1)C(=O)C1CC(=O)N(Cc2ccc(C)cc2)C1` (stereo not drawn), the inhibition is -6.68% (inactive). In the case of `N#Cc1cccc(-c2ccc(C3[C@H]4CNC[C@@H]3N4S(=O)(=O)c3ccc(-c4ccccc4)cc3)cc2)c1` (stereo partly drawn), the inhibition is 73.9% (active) and 22.4% (inactive). With `COc1ccc2c3c(n(C)c2c1)[C@H](CO)N(S(=O)(=O)c1ccc(C)cc1)CC31CCN(C(=O)c2ccccn2)CC1`, the inhibition was 21.8% (inactive). With `CN(C)C(=O)C[C@@H]1C[C@H]2c3cc(NC(=O)Nc4ccccc4F)ccc3O[C@H]2[C@@H](CO)O1` the figure was -10% (inactive); with `C[C@H](CO)N1C[C@H](C)[C@@H](CN(C)Cc2ccncc2)OCCCC[C@H](C)Oc2ccc(NS(=O)(=O)c3ccc(Cl)cc3)cc2C1=O`, -15.9% (inactive); with `O=C1CCC(C(=O)OCC(=O)Nc2ccc(OC(F)F)cc2)=NN1`, 54.8% (active). As to `CSc1ccccc1NC(=O)COC(=O)CCCOc1ccc(C)cc1`, the inhibition was -13.4% (inactive).
